High-throughput results as filed in PubChem.
Pf growth 96h: P. falciparum growth inhibition at 96 hours; P. falciparum luciferase reporter growth, 96 h; Potency, µM (titrated, usually from 28.7 µM), inactives show at the top dose activity change, negative = inhibition, hits mostly inhibitors; hit rate 6.9% among 320,000; also: potency is read from the fitted curve at half-maximal effect; % is scaled to controls: 0 for no effect and ±100 for the full control effect
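Cell-based qHTS: luciferase-tagged P. falciparum in erythrocytes (2% hematocrit, 0.05% parasitemia final) incubated with compounds for 96 hours, 37 C, 5% CO2; luciferase detection reagent then added and luminescence measured.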
Pf growth 48h: P. falciparum growth inhibition at 48 hours (one generation); P. falciparum luciferase growth in erythrocytes, 48 h; Potency, µM (titrated, usually from 28.7 µM), for the others: at the top dose activity change, negative = inhibition, most hits filed as inhibitors; hit rate 5.9% among 310,000; also: potency is read from the fitted curve at half-maximal effect; % is scaled to controls: 0 for no effect and ±100 for the full control effect
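Parasite viability was followed by luminescence of a genomically integrated firefly luciferase. Cultures held 0.1% parasitemia at 2% hematocrit (final), incubated under 5% CO2 at 37 C.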
SARS PLP yeast: blocks SARS-CoV papain-like protease in a yeast assay; hit rate 0.19% among 330,000; Potency, µM (series often up to 32.9 µM), for the others: at the top dose activity, positive = growth rescue, most hits filed as activators; AID 485353; S. cerevisiae expressing SARS-CoV PLpro, growth rescue; calls by dose curve; also: potency is read from the fitted curve at half-maximal effect; 0% is about no effect; nearly all actives have a fitted effect of over 55% in size
CHX counter: counter-screen hit for Shiga toxin inhibitors, cycloheximide; hit rate 12% among 300,000; cell reporter, cycloheximide protein synthesis inhibition counterscreen; max response, %; in the data active = max response mostly above about 13%, no sharp cut-off; inactive = mostly below about 14%; also: read at 38.3 µM for the half of the compounds with a filed dose; 0% is about no effect
AMA1 RON2 block: disrupts binding of P. falciparum AMA1 to RON2 | AlphaScreen AMA1-biotinylated RON2 peptide binding | hit rate 0.2% among 360,000 | Potency, µM (doses to about 58.2 µM), inactives show at the highest dose activity change, negative = inhibition, most hits filed as inhibitors;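 also: potency is read from the fitted curve at half-maximal effect; 0% = vehicle wells and -100% = peptide control; nearly all actives have a fitted effect of over 45% in size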
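AMA1 (3D7) with his tag at 25 nM final met compounds first, then biotinylated RON2 peptide at 25 nM; detection used donor plus acceptor beads, 10 µg/mL apiece, read by AlphaScreen after 30 min at room temperature.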
Shiga inhibitor: inhibitors of Shiga toxin in Vero cells | inhibition, % at 38.7 µM | Vero cells, Shiga toxin protein synthesis inhibition reporter | hit rate 9.2% among 290,000; in the data active = inhibition mostly above about 28%, no sharp cut-off; inactive = mostly below about 43%; also: 0% is about no effect
* marks the source's active call; other numbers are inactive results; ? = inconclusive; nt = no result given; [ ] = dose if it differs, or a comment. Shown are actives, neighbours in structure and some others; about 19% of the full set was active somewhere. Unless noted, calls follow the shape of the dose curve; as a rule, active = well fitted curve in the direction sought with a large enough effect; inconclusive = small, poorly fitted or top-dose-only effect, or another doubt; inactive = no such curve, though single readings can be large; an effect the other way counts as inactive or inconclusive.

SMILES	Pf growth 96h	Pf growth 48h	SARS PLP yeast	CHX counter	AMA1 RON2 block	Shiga inhibitor
COc1ccc([N+](=O)[O-])cc1NC(=O)Nc1cccc(Cl)c1	87%	9.3µM*	11%	-1	2%	16
Cc1cccc(NC2=NCC(=O)N2Cc2cccs2)c1	7%	20%	0%	8	?	-3
COC(=O)CCCNC(=O)c1ccc2oc(CCCc3ccccc3)nc2c1	?	-11%	1%	24*	3%	21*
COc1ccc(CN(C)C(C)C(=O)Nc2cccc3ccccc23)cc1 (stereo not drawn)	?	?	0%	-1	-9%	-4
Cc1ccc(-c2nsc(SCC(=O)NCC3CCCO3)n2)cc1 (stereo not drawn)	63%	18%	-1%	19	-15%	56*
CCC(=O)N(C)CCc1cc2c(c(OC)c1/C=N/NC(=O)c1ccc(Br)cc1)OCO2	40%	16%	-12%	-1	72%	-10
O=C(NCCc1ccccc1F)c1ccc2c(c1)OCCO2	-25%	-22%	-2%	-13	-7%	-21
CC(C)(C)OC(=O)N1CCC(C(=O)N2CCCCCC2)CC1	12µM*	1%	5%	-2	-2%	13
O=C(Oc1ccccc1Cl)c1ccccc1	nt	nt	nt	nt	2%	nt
Cc1ccc(C2c3c(oc4cc(C)c(C)cc4c3=O)C(=O)N2CCCN2CCOCC2)cc1 (stereo not drawn)	?	5.2µM*	-4%	-2	5%	-4
Cn1c(=O)c2c(nc(SCCN3CCCCC3)n2Cc2ccccc2)n(C)c1=O	2.3µM*	?	-3%	-1	-6%	-15
COc1cccc(C(=O)N/N=C/c2ccc(OC)c(COc3ccccc3C(N)=O)c2)c1	?	?	0%	57*	-6%	109*
O=C(COc1coc(CN2CCN(c3cccc(Cl)c3)CC2)cc1=O)NC1CCCC1	?	9.3µM*	2%	nt	1%	nt
Nc1cc(Cl)ccc1N1CCOCC1	nt	13%	-2%	5	-6%	-9
CCc1ccc2[nH]c(=O)c(C(c3nnnn3CCOC)N3CCN(c4ccc(F)cc4)CC3)cc2c1 (stereo not drawn)	-10%	?	2%	2	-12%	18
COc1c(C)cccc1C(=O)Nc1ccc(CN2CCOCC2)cc1	nt	134%	2%	47*	-10%	44*
COc1ccccc1/C=C/CN1CCSCC1	?	-2%	-2%	-3	-5%	-9
Cc1ccc2nc(SCC(=O)NNC(=O)c3ccccc3)[nH]c2c1	19%	23%	2%	-3	37%	-4
CCCSc1nc2cc(C)c(C)cc2n1CC(O)CO (stereo not drawn)	-26%	0%	1%	21*	9%	78*
O=C(Nc1sc2c(c1C(=O)NCC1CCCO1)CCCC2)c1cccs1 (stereo not drawn)	?	?	-7%	-1	44%	-6
COc1ccc(CCNC(=O)Cc2cccc(C(F)(F)F)c2)cc1OC	?	?	0%	4	7%	-8
COc1ccc(OC)c(-c2cc(C(=O)N/N=C(\C)c3cccnc3)c3ccccc3n2)c1	-103%	1.5µM*	-3%	1	43%	-8
CCCCN1C(=O)C(=O)NC[C@@H]1Cc1ccc(O)cc1	nt	nt	nt	nt	-6%	nt
Cc1ccc(CNC(=O)/C=C/C(=O)O)cc1	-10%	14%	-3%	7	-4%	23
CCN(CC)S(=O)(=O)c1ccc(C(=O)Nc2ccc3c(c2)OCO3)cc1	?	-18%	4%	6	-8%	32
Cc1occc1C(=O)Nc1ccc2c(c1)CCC2	25%	112%	-25%	48*	-13%	103*
CC(NC(=O)CCn1ccc2cc(S(=O)(=O)N3CCCC3)ccc21)c1ccccc1 (stereo not drawn)	?	?	-1%	12	7%	-9
CCCCN1C(=S)NC[C@@H]1Cc1ccc(O)cc1	-10%	-1%	13%	7.2*	43%	-6
CCC(CC)NC(=O)c1cccc([N+](=O)[O-])c1C	1.3µM*	8%	5%	1	6%	-9
